Reference: the antibiotic and cytotoxicity screens of Wong et al. (2023)
Hit rate of the full screen: of about 39,000 compounds, about 3,300 (8.5%) were called active. The sample holds actives, similar compounds and a random draw of the others, so the mix is not that of the screen.

Test system: HepG2
Test: cytotoxicity call (relative viability < 0.9)
Settings: 10 µM

| SMILES | cytotoxicity call |
| --- | --- |
| CC(C)=CCC/C(C)=C/CC1=C(C)C(=O)c2ccccc2C1=O | inactive |
| C=CCNC(=O)[C@H]1[C@@H]2C(=O)O[C@@H](c3ccccc3)[C@@H](c3ccccc3)N2[C@@H](c2ccccc2OCCO)[C@]12C(=O)Nc1ccc(C#CC3=CCCCC3)cc12 | inactive |
| C[C@@H]1CCCCO[C@@H](CN(C)CC2CC2)[C@@H](C)CN([C@H](C)CO)C(=O)c2cc(NC(=O)Nc3ccc4c(c3)OCO4)ccc2O1 | inactive |
| C[C@H](CO)N1C[C@H](C)[C@@H](CN(C)Cc2ccc(C(F)(F)F)cc2)Oc2c(NC(=O)Nc3ccc4c(c3)OCO4)cccc2C1=O | inactive |
| COCC#Cc1ccc2c(c1)O[C@H](CN(C)Cc1ccccc1F)[C@@H](C)CN([C@H](C)CO)S2(=O)=O | inactive |
| Cl.OC(CCN1CCCCC1)(c1ccccc1)C1CCCCC1 (configuration not stated) | inactive |
| COc1ccc2c3c(n(c2c1)C)[C@@H](CO)N(C[C@]13CCN(CC1)S(=O)(=O)c1cn(cn1)C)C(=O)Nc1ccc(cc1)F | inactive |
| C[C@H]1CN([C@@H](C)CO)C(=O)Cc2cc(NS(=O)(=O)c3cccs3)ccc2O[C@H]1CN(C)Cc1ccc(-c2ccccc2)cc1 | inactive |
| CO[C@@H]1CN(C)C(=O)c2cc(NC(=O)NC(C)C)ccc2OC[C@H](C)N(Cc2ccc(-c3ccccn3)cc2)C[C@H]1C | inactive |
| CCOC(=O)[C@H]1C/C=C/C[C@H](C(=O)OCC)C(=O)O[C@H]2[C@@H](OC)O[C@H](CO)[C@@H](OC(=O)Nc3ccc4c(c3)OCO4)[C@@H]2OC1=O | active |
| C=CCNC(=O)[C@H]1[C@@H]2C(=O)O[C@@H](c3ccccc3)[C@@H](c3ccccc3)N2[C@@H](c2ccc(O)cc2)[C@]12C(=O)N(C(=O)OCCOC)c1ccc(C#CC3(O)CCCCCC3)cc12 | inactive |
| COCC(=O)N1CC(=O)N2[C@H](C1)[C@@H](c1ccc(C#Cc3cccnc3)cc1)[C@@H]2CO | inactive |
| NCC[C@H]1CC[C@H](NC(=O)C2CC2)[C@H](CO)O1 | inactive |
| Cc1ccc(S(=O)(=O)N(C)C[C@@H]2OCCCC[C@@H](C)Oc3ccc(NC(=O)C4CCCCC4)cc3C(=O)N([C@H](C)CO)C[C@H]2C)cc1 | inactive |
| C[C@@H]1CCCCO[C@@H](CN(C)Cc2ccc(C(F)(F)F)cc2)[C@H](C)CN([C@@H](C)CO)C(=O)c2cc(NC(=O)NC3CCCCC3)ccc2O1 | active |
| O=C(Nc1ccc(-c2nc3cc(NC(=O)c4ccccc4Cl)ccc3o2)cc1)c1ccccc1Cl | active |
| Cc1ccccc1N1CCN(S(=O)(=O)C[C@]23CC[C@H](C[C@@H]2NC(=O)[C@@H](N)CCS(C)(=O)=O)C3(C)C)CC1 | inactive |
| C[C@H]1CCCCO[C@H](CN(C)C(=O)C2CCCCC2)[C@@H](C)CN([C@@H](C)CO)C(=O)c2cc(NC(=O)Nc3ccc(C(F)(F)F)cc3)ccc2O1 | inactive |
| C[C@@H]1CN([C@H](C)CO)C(=O)c2cc(NC(=O)Nc3ccccc3)ccc2O[C@@H]1CN(C)Cc1ccc(Cl)c(Cl)c1 | inactive |
| C[C@H](CO)N1C[C@H](C)[C@@H](CN(C)C(=O)Cc2ccccc2)OCCCC[C@H](C)Oc2ccc(NC(=O)NC3CCCCC3)cc2C1=O | inactive |
| COc1ccc([C@H]2CC=CC[C@H](C)Oc3ccccc3C(=O)N(C)[C@@H](Cc3ccccc3)C(=O)N2)c(OC)c1 | inactive |

| SMILES | cytotoxicity call |
| --- | --- |
| CO[C@@H]1CN(C)C(=O)c2cc(NC(=O)NC3CCCCC3)ccc2OC[C@@H](C)N(CCc2ccccc2)C[C@@H]1C | inactive |
| C[C@@H]1CN([C@H](C)CO)C(=O)Cc2cc(NC(=O)C3CCCCC3)ccc2O[C@@H]1CN(C)C(=O)Nc1ccc(C(F)(F)F)cc1 | inactive |
| C[C@H](CO)N1C[C@H](C)[C@@H](CN(C)S(=O)(=O)c2cccs2)Oc2ccc(NC(=O)Cn3cnnn3)cc2CC1=O | inactive |
| CC(=O)NCCCC[C@@H]1NC(=O)[C@H]2C[C@@H](C(=O)NCCCC[N+](C)(C)C)[C@@H](c3ccc(O)cc3)N2C1=O | active |
| C[C@@H]1CN([C@H](C)CO)C(=O)c2cc(NC(=O)Nc3ccc(C(F)(F)F)cc3)ccc2O[C@@H](C)CCCCO[C@@H]1CN(C)CC1CCCCC1 | active |
| CC(C)NC(=O)N(C)C[C@@H]1OCc2cnnn2CCCC(=O)N([C@H](C)CO)C[C@@H]1C | inactive |
| Cc1ccc2ncccc2c1 | inactive |
| O=C(N[C@@H]1C=C[C@H](CC(=O)N2CCOCC2)O[C@@H]1CO)c1ccccn1 | inactive |
| C[C@H](CO)N1C[C@H](C)[C@H](CN(C)Cc2ccccc2)Oc2c(NS(=O)(=O)c3cn(C)cn3)cccc2C1=O | inactive |
| O=C(C[C@@H]1C[C@H]2c3cc(NC(=O)Cc4ccncc4)ccc3O[C@H]2[C@H](CO)O1)NCCN1CCCCC1 | inactive |
| COc1ccc(cc1)S(=O)(=O)N1CC[C@]2(CC1)CN([C@H](CO)c1c2c2ccc(cc2n1C)OC)C(=O)CN(C)C | active |
| C[C@@H]1CN([C@H](C)CO)C(=O)c2cc(NC(=O)Nc3ccc(F)cc3)ccc2O[C@H]1CN(C)Cc1ccc(Cl)c(Cl)c1 | inactive |
| COCC(=O)N1CC(=O)N2[C@H](CO)[C@@H](c3ccc(C#Cc4cccnc4)cc3)[C@H]2C1 | inactive |
| CC(C)NC(=O)N(C)C[C@@H]1Oc2ccc(NC(=O)CCCN(C)C)cc2C(=O)N([C@H](C)CO)C[C@H]1C | inactive |
| Nc1nc(=O)c2c([nH]1)NC[C@H](CNc1ccc(C(=O)N[C@@H](CCC(=O)O)C(=O)O)cc1)N2C=O | inactive |
| COc1ccc(NC(=O)N(C)C[C@H]2OCCCC[C@@H](C)Oc3ccc(NS(=O)(=O)c4cccs4)cc3C(=O)N([C@H](C)CO)C[C@@H]2C)cc1 | inactive |
| COc1cccc(S(=O)(=O)N2C[C@H](O)COC[C@@H]3O[C@H](CC(=O)N4CCN(C)CC4)CC[C@H]32)c1 | inactive |
| C[C@@H]1CN([C@@H](C)CO)C(=O)c2cc(NS(=O)(=O)c3ccc(Cl)cc3)ccc2O[C@@H](C)CCCCO[C@@H]1CN(C)S(=O)(=O)c1ccccc1 | active |
| C[C@H](CO)N1C[C@H](C)[C@@H](CN(C)Cc2ccc(C(=O)Nc3ccccc3N)cc2)Oc2ccc(NC(=O)Cc3ccccc3)cc2C1=O | inactive |
| C[C@H]1CN([C@@H](C)CO)C(=O)c2cc(NS(=O)(=O)c3ccccc3)ccc2O[C@@H]1CN(C)CC1CC1 | inactive |
| CO[C@@H]1CN(C)C(=O)c2cc(NC(=O)Nc3ccccc3F)ccc2OC[C@H](C)N(Cc2ccccc2C(=O)O)C[C@H]1C | inactive |

| SMILES | cytotoxicity call |
| --- | --- |
| O=C(C[C@@H]1C[C@H]2c3cc(NC(=O)Nc4ccccc4F)ccc3O[C@H]2[C@@H](CO)O1)NCc1ccc(Oc2ccccc2)cc1 | inactive |
| C[C@@H]1CCCCO[C@H](CN(C)S(=O)(=O)c2ccc(Cl)cc2)[C@H](C)CN([C@@H](C)CO)C(=O)c2cc(NS(=O)(=O)c3ccccc3)ccc2O1 | inactive |
| C[C@H](CO)N1C[C@H](C)[C@H](CN(C)Cc2ccc(Cl)c(Cl)c2)Oc2ccc(NC(=O)Nc3ccc(F)cc3)cc2C1=O | active |
| Cc1ccc(S(=O)(=O)Nc2ccc3c(c2)C(=O)N([C@@H](C)CO)C[C@H](C)[C@@H](CN(C)Cc2ccc(-c4ccccc4)cc2)O3)cc1 | inactive |
| COc1ccc(NC(=O)Nc2ccc3c(c2)C(=O)N([C@@H](C)CO)C[C@@H](C)[C@H](CN(C)C(=O)Nc2ccccc2)OCCCC[C@H](C)O3)cc1 | inactive |
| C[C@H]1CCCCO[C@@H](CN(C)Cc2ccc(C(F)(F)F)cc2)[C@@H](C)CN([C@@H](C)CO)C(=O)c2cc(NC(=O)Nc3ccc(F)cc3)ccc2O1 | active |
| COC(=O)CCc1c(c/2[nH]c1/C=C/1\N=C(/C=C/3\N=C(/C=C/4\N/C(=C2)[C@]2(C)[C@H](C(=O)OC)C(=CC=C42)C(=O)OC)C(=C3C=C)C)C(=C1CCC(=O)O)C)C | active |
| COc1cccc(-c2ccc3c(c2)O[C@H](CN(C)Cc2cncnc2)[C@@H](C)CN([C@H](C)CO)S3(=O)=O)c1 | inactive |
| C[C@@H]1CN([C@@H](C)CO)C(=O)c2cccc(NC(=O)NC3CCCCC3)c2O[C@@H]1CN(C)Cc1ccc(C(=O)Nc2ccccc2N)cc1 | inactive |
| O=C(COc1ccc(S(=O)(=O)N2CCOCC2)cc1)N1CCOCC1 | inactive |
| COc1ccc(S(=O)(=O)N(C)C[C@@H]2Oc3ccc(NS(=O)(=O)c4c(C)noc4C)cc3C(=O)N([C@@H](C)CO)C[C@H]2C)cc1 | inactive |
| O=C(C[C@@H]1C[C@H]2c3cc(NS(=O)(=O)c4ccc(F)cc4)ccc3O[C@H]2[C@@H](CO)O1)NCc1cccc(F)c1 | inactive |
| C[C@@H]1CCCCO[C@H](CN(C)S(=O)(=O)c2ccc(F)cc2)[C@H](C)CN([C@@H](C)CO)C(=O)c2cc(NS(=O)(=O)c3ccc(Cl)cc3)ccc2O1 | active |
| COc1cc(C=O)ccc1O | active |
| CN(C)CC#Cc1ccc([C@@H]2[C@@H](CO)N3CCCCN(C(=O)CN(C)C)C[C@@H]23)cc1 | inactive |
| COc1ccc(NC(=O)N(C)C[C@@H]2Oc3ccc(NS(C)(=O)=O)cc3C(=O)N([C@H](C)CO)C[C@@H]2C)cc1 | inactive |
| Cc1ccc(S(=O)(=O)Nc2ccc3c(c2)C(=O)N([C@H](C)CO)C[C@@H](C)[C@H](CN(C)C(=O)Nc2cccc4ccccc24)OCCCC[C@@H](C)O3)cc1 | active |
| C[C@H](CO)N1C[C@H](C)[C@@H](CN(C)C(=O)Nc2cccc3ccccc23)Oc2ccc(NC(=O)C3CCCCC3)cc2C1=O | inactive |
| CC(C)NC(=O)Nc1ccc2c(c1)C(=O)N([C@@H](C)CO)C[C@@H](C)[C@H](CN(C)Cc1ccc(C(F)(F)F)cc1)OCCCC[C@@H](C)O2 | inactive |
| C[C@H]1CN([C@@H](C)CO)C(=O)Cc2cc(NC(=O)Nc3ccc(C(F)(F)F)cc3)ccc2O[C@@H]1CN(C)Cc1ccc(Cl)c(Cl)c1 | inactive |
